The text below walks through data of PubChem BioAssay (NCATS).

The structures appear in SMILES notation. Records with an inconclusive call do not appear. The source made the active and inactive calls. The call rests on the fitted dose curve; in most records, active means well fitted inhibition curve with a large enough effect; inconclusive means small, poorly fitted or top-dose-only effect; inactive means flat fitted curve, though single readings scatter.

Holding throughout (assay): qHTS profiling for inhibitors of Plasmodium falciparum proliferation (AID 504749); further: nearly all actives have a fitted effect of over 60% in size
Common to all, as to settings: P. falciparum in erythrocytes, SYBR Green DNA, 72 h; series mostly up to 28.7 µM
On the technique in general: In qHTS, concentration-response curves come from the screen itself.

One experiment has as its system CP329. A digest of the protocol: (§1)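 Readout was DNA-dye fluorescence from lysed cultures, ex 485/em 535 nm. Parasitized red cells had grown 72 h with compound; data scaled between 0.29 uM artemisinin and DMSO wells and corrected using vehicle-only plates.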
The test system of another experiment is DFO2036. The gist of the method: as §1
The subject of the next experiment is DIV14. The gist of the method: as §1
The next experiment has as its system DIV30. The gist of the method:
as §1

A further experiment has as its system Dd2. A digest of the protocol:
as §1

The test system of a further experiment is ECU. A digest of the protocol: as §1
In the next experiment the test system is FAB9. A digest of the protocol:
as §1

Another experiment concerns GB4. The gist of the method: as §1
The next experiment relates to HB3. A digest of the protocol: as §1
The subject of a further experiment is ICS. A digest of the protocol:
as §1

The subject of a further experiment is JCK. A digest of the protocol: as §1
In the next experiment the test system is N140. The gist of the method:
as §1

Another experiment deals with P93_24. A digest of the protocol:
as §1

A further experiment concerns P94_40. The gist of the method:
as §1

Another experiment deals with PAD. The gist of the method: as §1
Another experiment concerns PC15. A digest of the protocol:
as §1

In another experiment the test system is PC26. The gist of the method:
as §1

A further experiment concerns PC49. A digest of the protocol: as §1
The subject of another experiment is CP335. A digest of the protocol: as §1
For another experiment, the system named is DIV17. A digest of the protocol:
as §1
Potency means the concentration at half of the fitted maximal effect.

On to `O=C(O)c1cc(O)c2c(c1)[O][Bi][O]2`, for which the Potency result in the experiment with CP329, in the experiment with DFO2036, in the experiment on DIV14, in the experiment with DIV30, in the experiment on Dd2 and in the experiment with ECU was “inactive” in each case. Moreover, the Potency result in the experiment with FAB9, with GB4, in the experiment on HB3, in the experiment on ICS, in the experiment with JCK and in the experiment with N140 was “inactive” throughout. In addition, the Potency result in the experiment with P93_24, in the experiment on P94_40, in the experiment on PAD, in the experiment on PC15, in the experiment on PC26 and in the experiment on PC49 was “inactive” in each case.

Turning to `CN=C(NC#N)Nc1ccc(C2=NNC(=O)C[C@@H]2C)cc1`, the Potency result in the experiment with DFO2036, with Dd2, in the experiment with ECU, with FAB9, in the experiment on HB3 and with ICS was “inactive” each time. Also, the Potency entry in the experiment on JCK, with N140, with P93_24, with P94_40, in the experiment with PAD and in the experiment on PC15 was “inactive” each time. Moreover, the Potency result with PC49 is “inactive”.

`CCCCCC(CC)COC(=O)CC(C(=O)OCC(CC)CCCC)S(=O)(=O)O` (stereo unspecified): the Potency result in the experiment on DFO2036, with Dd2, with ECU, in the experiment with FAB9, in the experiment with HB3 and in the experiment on ICS was “inactive” throughout. Besides, the Potency entry with JCK, in the experiment with N140, in the experiment with P93_24, with P94_40, in the experiment on PAD and in the experiment with PC15 was “inactive” throughout. Moreover, the Potency entry in the experiment on PC49 was “inactive”.

Take `O=S(=O)(O)c1cc(O)c2c(N=Nc3ccc(Nc4ccccc4)c4c(S(=O)(=O)O)cccc34)cc(S(=O)(=O)O)cc2c1`: the Potency result with CP329, with CP335, in the experiment on DIV30, in the experiment with ECU, in the experiment on FAB9 and in the experiment with GB4 was “inactive” throughout. In addition, the Potency result in the experiment on HB3, in the experiment on JCK and with PAD was “inactive” each time.

`CCOc1ccc2c(c1)C(C)=CC(C)(C)N2`: the Potency result with CP329, in the experiment with DFO2036, in the experiment with DIV14, with DIV17, with DIV30 and in the experiment on Dd2 was “inactive” throughout. The Potency entry in the experiment with ECU, with FAB9, in the experiment with GB4, in the experiment with HB3, in the experiment on JCK and with N140 was “inactive” each time. In addition, the Potency result with P93_24, in the experiment with P94_40, in the experiment on PAD, with PC15, in the experiment with PC26 and with PC49 was “inactive” in each case.

In the case of `CC[C@@]1(O)C(=O)OCc2c1cc1n(c2=O)Cc2cc3c([N+](=O)[O-])cccc3nc2-1`, the Potency in the experiment with CP329 is 12 µM (active); in the experiment with CP335, 4.78 µM (active); with DFO2036 it was 5.01 µM (active); with Dd2 it was 8.91 µM (active); with ECU, 7.94 µM (active); in the experiment on GB4, 6.75 µM (active). Further, the Potency with ICS is 5.01 µM (active); in the experiment with N140 it was 8.91 µM (active); in the experiment with P93_24, 7.94 µM (active); with P94_40 it was 5.01 µM (active).

Take `C=C1C(=CC=C2CCC[C@@]3(C)[C@@H]2CC[C@H]3[C@H](C)CCCC(C)C)C[C@@H](O)C[C@@H]1O`: the Potency entry in the experiment with CP329, in the experiment with DIV14, with DIV30, with FAB9, with GB4 and with JCK was “inactive” throughout. In addition, the Potency result with PC26 is “inactive”. Moreover, the Potency is 10 µM (active) in the experiment on Dd2; 10 µM (active) in the experiment with ECU; 12.6 µM (active) with HB3; 12.6 µM (active) in the experiment with ICS; 14.1 µM (active) in the experiment on N140.

Take `CCN(CC)CCOc1ccc(-c2nc3cc(Cl)ccc3s2)cc1`: the Potency entry in the experiment with CP329, in the experiment on DIV30, with FAB9, with HB3, with JCK and in the experiment on N140 was “inactive” throughout. Moreover, the Potency entry in the experiment with PC26 and with PC49 was “inactive” in each case. The results for the Potency with DIV17 and in the experiment with GB4 were 15.1 µM (active) and 16.9 µM (active), respectively.

For the compound `CCOC(=O)C1=CC2(CC)CCCN3CCc4c(n1c1ccccc41)C32` (stereo unspecified), the Potency in the experiment on DFO2036 was 11.2 µM (active); in the experiment on Dd2, 12.6 µM (active); in the experiment on ECU, 11.2 µM (active); in the experiment on FAB9 it was 7.94 µM (active); in the experiment with HB3, 12.6 µM (active); with ICS, 10 µM (active). For the same compound, the Potency is 8.91 µM (active) in the experiment on N140; 7.94 µM (active) in the experiment with P93_24; 12.6 µM (active) with P94_40; 11.2 µM (active) in the experiment with PAD; 11.2 µM (active) with PC15.

As to `O=C(Nc1cccc(C(F)(F)F)c1)c1cc(Br)cc(Br)c1O`, the Potency with DFO2036 was 10 µM (active); with DIV14 it was 13.5 µM (active); in the experiment with DIV17 it was 13.5 µM (active); in the experiment on DIV30, 13.5 µM (active); in the experiment with ECU, 10 µM (active); with ICS, 8.91 µM (active). Moreover, the Potency in the experiment with JCK was 10 µM (active); with N140, 11.2 µM (active).

Turning to `CC1=C(/C=C/C(C)=C/C=C/C(C)=C/CO)C(C)(C)CCC1`, the Potency entry in the experiment on CP329, in the experiment on FAB9 and in the experiment on JCK was “inactive” each time. In addition, the Potency with DIV14 was 12 µM (active); with DIV17 it was 16.9 µM (active); with Dd2, 14.1 µM (active); in the experiment on ECU, 10 µM (active); with ICS it was 7.08 µM (active); in the experiment with N140 it was 8.91 µM (active).

Take `NC1C2CN(c3nc4c(cc3F)c(=O)c(C(=O)O)cn4-c3ccc(F)cc3F)CC12` (stereo unspecified): in the experiment on CP335, the Potency was 6.01 µM (active). Further, the Potency result in the experiment with DIV30 and in the experiment with PC26 was “inactive” in each case.

In the case of `Clc1cc(Cl)c(OCC#CI)cc1Cl`, the Potency with DIV14 is 9.53 µM (active); in the experiment on DIV17, 13.5 µM (active); in the experiment with GB4 it was 10.7 µM (active); in the experiment on ICS, 7.94 µM (active); with N140, 10 µM (active); in the experiment with P93_24, 7.94 µM (active). Besides, the Potency in the experiment with P94_40 and in the experiment on PAD was 11.2 µM (active) each time.

For the compound `CCCCCCOc1ccc(C(=N)N(CCCC)CCCC)c2ccccc12`, the Potency with CP335 was 8.49 µM (active); with DIV14, 12 µM (active); in the experiment on DIV17, 12 µM (active); in the experiment with ECU, 8.91 µM (active); with GB4, 10.7 µM (active); in the experiment with ICS it was 2.82 µM (active). Further, the Potency in the experiment with P94_40 was 12.6 µM (active); with PC15 it was 10 µM (active). Further, the Potency entry in the experiment with P93_24 was “inactive”.
